# Test results reported in PubChem BioAssay (NCATS).
# Inconclusive results are not listed. Active and inactive are the calls of the source. Unless noted, the call rests on the fitted dose curve; in most records, active means well fitted curve in the direction sought with a large enough effect; inconclusive means small, poorly fitted or top-dose-only effect, or another doubt; inactive means no such curve, though single readings can be large; an effect the other way counts as inactive or inconclusive.
# Legend:
# [1] = target: Cytochrome P450 3A4 (Homo sapiens) (UniProt P08684); experiment: qHTS Assay for Inhibitors and Substrates of Cytochrome P450 3A4 (AID 884); further: nearly all actives have a fitted effect of over 50% in size; further: potency means the concentration at half of the fitted maximal effect; on activity change, negative = inhibition: on the % scale 0 is the no-effect control and ±100 the full control effect
# Sequence of Cytochrome P450 3A4 (Homo sapiens) (P08684 whole entry, looked up): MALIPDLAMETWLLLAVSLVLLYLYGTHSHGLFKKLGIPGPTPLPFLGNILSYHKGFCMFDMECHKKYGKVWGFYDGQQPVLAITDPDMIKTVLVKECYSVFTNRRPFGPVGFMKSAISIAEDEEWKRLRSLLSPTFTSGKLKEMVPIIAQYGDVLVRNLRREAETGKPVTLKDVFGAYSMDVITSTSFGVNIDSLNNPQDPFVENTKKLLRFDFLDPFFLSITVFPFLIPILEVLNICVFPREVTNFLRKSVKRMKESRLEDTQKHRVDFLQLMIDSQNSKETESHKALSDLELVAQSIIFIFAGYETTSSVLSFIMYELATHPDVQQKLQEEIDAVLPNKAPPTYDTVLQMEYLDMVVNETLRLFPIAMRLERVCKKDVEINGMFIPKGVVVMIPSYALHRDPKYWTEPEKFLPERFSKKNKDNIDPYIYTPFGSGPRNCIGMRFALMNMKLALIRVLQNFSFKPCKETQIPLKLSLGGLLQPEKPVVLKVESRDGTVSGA
# Summary of the method: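 Luminescent readout of luciferin produced by CYP3A4 (20 nM) dealkylation of Luciferin-PPXE, 25 uM (its KM). NADPH-driven reaction ran 60 min at RT after 10 min compound preincubation; data scaled to 57 uM ketoconazole as 100% inhibition.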
# [2] = target: Cytochrome P450 3A4 (Homo sapiens) (UniProt P08684); experiment: qHTS Assay for Activators of Cytochrome P450 3A4 (AID 885); further: nearly all actives have a fitted effect of over 65% in size
# Summary of the method: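 Luminescent readout of luciferin formed from 25 uM Luciferin-PPXE (KM level) by 20 nM CYP3A4 in 200 mM KPO4, with 60 min NADPH-driven reaction at room temperature after 10 min compound exposure. Ketoconazole (57 uM) defined 100% inhibition.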
# [3] = Confirmation and Secondary Assay for Modulators of Hemoglobin Beta Chain Splicing at IVS2 654 locus (AID 910);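 further: HeLa cells stably carrying EGFP split by mutant beta-globin IVS2-654 intron; % of control where 0% means no effect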
# Summary of the method: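 HeLa cells stably expressing EGFP interrupted by β-globin IVS2-654 intron, seeded overnight in Opti-MEM/2% FCS, then treated 2 days at 37 °C. Restored splicing read as total peak GFP intensity per well by laser scanning cytometry (488 nm excitation, 500–520 nm emission); 500 nM antisense PNA as control.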
# [4] = Confirmation and Secondary Assay for Modulators of Hemoglobin Beta Chain Splicing at IVS2 705 locus (AID 930);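 further: HeLa cells stably expressing the EGFP-705 splicing reporter; % of control where 0% means no effect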
# Summary of the method: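 Restored EGFP fluorescence after 2-day compound exposure reports splicing correction in IVS2-705 EGFP reporter HeLa cells; positive control was 500 nM splice-blocking PNA oligo. Signal measured as well total peak GFP intensity (488 nm excitation).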
# [5] = qHTS Assay for Lipid Storage Modulators (AID 1519; calls by dose curve; on activity change, negative = inhibition: on the % scale 0 is the no-effect control and ±100 the full control effect); conditions: Drosophila S3 cells, BODIPY lipid droplet/cell ratio, laser cytometry, cells loaded with oleic acid; for activity change, negative = inhibition: at 57.5 µM (top of the series)
# Summary of the method: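 Cells seeded at 5,000 per well were treated with compounds over a concentration series and loaded with oleic acid (400 uM, as added). Lipid droplet fluorescence (488 nm excitation, 500-530 nm channel) was read by laser-scanning cytometry and normalized to 20 uM Triacsin C.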
# [6] = qHTS assay for small molecule antagonists of retinoid X receptor alpha signaling (AID 588546; active means well fitted inhibition curve with a large enough effect in the signal ratio, with a control signal flat, not every such curve was filed as active; the % refers to the signal ratio; further: potency means the concentration at half of the fitted maximal effect;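 on max response: cells stimulated with 9-cis-retinoic acid as agonist; on the % scale 0 is the no-effect control and ±100 the full control effect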); conditions: HEK293T RXRa-UAS-bla, beta-lactamase ratio, antagonist mode; measured here: W530 green channel, cytotoxicity proxy
# Summary of the method: (§1)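 Beta-lactamase reporter inhibition, read as CCF4 fluorescence ratio (ex 405, em 460/530 nm) after 2 h at RT. HEK293T UAS-bla cells, 2500/well, were stimulated with 9-cis-RA at 500 or 100 nM final alongside test compound for 18 h at 37 C.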
# [7] = target: Retinoic acid receptor RXR-alpha (Homo sapiens) (UniProt P19793); experiment: as above; conditions: HEK293T RXRa-UAS-bla, beta-lactamase ratio, antagonist mode
# Sequence of Retinoic acid receptor RXR-alpha (Homo sapiens) (P19793 whole entry, looked up): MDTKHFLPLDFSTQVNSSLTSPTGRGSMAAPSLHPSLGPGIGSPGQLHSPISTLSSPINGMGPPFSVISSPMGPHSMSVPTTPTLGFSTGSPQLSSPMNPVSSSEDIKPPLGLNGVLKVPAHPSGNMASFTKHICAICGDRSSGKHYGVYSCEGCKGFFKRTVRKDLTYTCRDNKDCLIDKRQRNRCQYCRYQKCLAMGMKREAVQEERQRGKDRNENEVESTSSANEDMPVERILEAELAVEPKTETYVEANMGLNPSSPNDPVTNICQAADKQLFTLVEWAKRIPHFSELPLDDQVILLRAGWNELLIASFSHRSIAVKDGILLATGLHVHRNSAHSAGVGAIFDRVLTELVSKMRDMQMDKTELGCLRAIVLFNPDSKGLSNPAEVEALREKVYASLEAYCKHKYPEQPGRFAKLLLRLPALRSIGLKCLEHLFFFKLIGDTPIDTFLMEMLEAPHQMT
# Summary of the method: as §1
# [8] = qHTS assay for small molecule activators of the p53 signaling pathway (AID 651743; active means well fitted activation curve with a large enough effect in the signal ratio, not every such curve was filed as active; the % refers to the signal ratio; further: potency means the concentration at half of the fitted maximal effect); conditions: HCT-116 p53RE-bla, beta-lactamase FRET ratio, 16 h; activation: stronger effect = higher value
# Summary of the method: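 Following 16 hours of compound exposure at 37 C, HCT-116 cells bearing the p53RE-bla reporter were loaded with LiveBLAzer B/G FRET substrate for 2 hours at room temperature and fluorescence intensity was recorded.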
# [9] = qHTS assay for small molecule activators of the nuclear factor-kappa B (NF-kB) signaling pathway (AID 651749; active means well fitted activation curve with a large enough effect in the signal ratio; the % refers to the signal ratio; further: % of control where 0% means no effect); conditions: NF-kB-bla ME-180 cells, beta-lactamase FRET ratio, 16 h; activation: stronger effect = higher value
# Summary of the method: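 In this qHTS format, compounds acting as activators increase NF-kB-driven beta-lactamase in ME-180 cells, measured as disrupted FRET after 16 hr exposure at 37C and 5% CO2.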
# [10] = qHTS assay for environmental chemicals that activate the Aryl hydrocarbon Receptor (AhR) signaling pathway (AID 651777); conditions: 1A2-DRE human hepatoma cells, luciferase, 24 h; activation: stronger effect = higher value; further: % of control where 0% means no effect; nearly all actives have a fitted effect of over 15% in size
# Summary of the method: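 Luminescence (One-Glo, 30 min, room temperature) reports AhR-driven luciferase in stably transfected human hepatoma cells bearing DRE and CYP1A2 promoter. Cells (1,200/well) were treated with compound for 24 hr at 37 C in qHTS format.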
# [11] = target: Peroxisome proliferator-activated receptor alpha (Homo sapiens) (UniProt Q07869); experiment: qHTS assay for small molecule agonists of the peroxisome proliferator-activated receptor alpha (PPARalpha) signaling pathway (AID 651778); conditions: PathHunter PPARalpha complementation, chemiluminescence, 6 h; stronger effect = higher value; further: % of control where 0% means no effect
# Sequence of Peroxisome proliferator-activated receptor alpha (Homo sapiens) (Q07869 whole entry, looked up, the tested form may be a part): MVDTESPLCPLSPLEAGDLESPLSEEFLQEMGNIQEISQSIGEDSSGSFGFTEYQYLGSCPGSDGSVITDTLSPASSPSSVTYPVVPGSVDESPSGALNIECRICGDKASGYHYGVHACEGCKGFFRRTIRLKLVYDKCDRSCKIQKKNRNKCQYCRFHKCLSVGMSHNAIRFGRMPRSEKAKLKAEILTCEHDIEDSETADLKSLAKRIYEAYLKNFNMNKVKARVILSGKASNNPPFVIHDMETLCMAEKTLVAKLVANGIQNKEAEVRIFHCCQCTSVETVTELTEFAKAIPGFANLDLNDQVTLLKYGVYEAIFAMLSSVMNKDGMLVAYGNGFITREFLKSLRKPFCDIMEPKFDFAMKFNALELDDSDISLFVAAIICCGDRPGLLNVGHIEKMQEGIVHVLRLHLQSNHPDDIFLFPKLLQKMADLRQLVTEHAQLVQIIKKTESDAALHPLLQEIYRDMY
# Summary of the method: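 Enzyme-fragment complementation assay in which ligand-bound PPARalpha translocates and forms an active enzyme that generates chemiluminescence. Cells were plated overnight, exposed to compound for 6 hr at 37 C, and then given detection reagent for 60 min at room temperature.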
# [12] = qHTS assay for small molecule agonists of the antioxidant response element (ARE) signaling pathway measured by Nrf2-dependant transcriptional activity (AID 720636; active means well fitted curve in the direction sought with a large enough effect in the repeat runs; an effect the other way counts as inactive or inconclusive; further: % of control where 0% means no effect)
# Summary of the method: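 Nrf2-dependent transcription read as ONE-Glo luciferase signal from ARE-luc HepG2 reporter cells after 16 hr compound treatment at 37 C, 5% CO2, in assay medium with 1% dialyzed FBS.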
# [13] = measured here: cell count channel max response
# [14] = measured here: lipid channel max response
smiles,measurement,setting,value
CC1(C)C(O)CC(O)[C@]2(C)C1CC(O)[C@]1(C)C2CC[C@@]2(C)C(c3ccoc3)OC(=O)C3O[C@]312 (stereo partly specified),Potency,[1],12.6 µM (active)
same,Potency,[2],inactive
same,Potency,[3],inactive
same,Potency,[4],inactive
same,"activity change, negative = inhibition",[5],0.703% (inactive)
same,max response,[5]; [13],12.6%
same,max response,[5]; [14],16.1%
C[C@@]12CCC3C(CCC4=CC(=O)CC[C@]43C)C1CCC2O (stereo partly specified),Potency,[1],inactive
same,Potency,[3],inactive
same,Potency,[4],inactive
same,"activity change, negative = inhibition",[5],-1.38% (inactive)
same,max response,[5]; [13],0.874%
same,max response,[5]; [14],1.24%
CC(=O)OC1C2C(OC(=O)Cc3ccccc3)C(C)CC2(OC(C)=O)C(=O)/C(C)=C/C2C(CC[C@@]13CO3)C2(C)C (stereo partly specified),Potency,[2],inactive
same,Potency,[4],inactive
same,"activity change, negative = inhibition",[5],-0.982% (inactive)
same,max response,[5]; [13],-2.07%
same,max response,[5]; [14],-2.51%
C#CCOS(=O)OC1CCCCC1Oc1ccc(C(C)(C)C)cc1 (stereo unspecified),Potency,[1],inactive
same,Potency,[3],inactive
same,"activity change, negative = inhibition",[5],5.08% (inactive)
same,max response,[5]; [13],0.489%
same,max response,[5]; [14],8.3%
same,max response,[6],24.4%
same,Potency,[7],7.08 µM (active)
same,Potency,[8],5.62 µM (active)
same,activation,[9],7.07% (inactive)
same,activation,[10],0.168% (inactive)
same,max response,[11],-1.77% (inactive)
same,outcome,[12],inactive
CCC(C)C(=O)O[C@@H]1C[C@@]2(C)C(c3ccoc3)OC(=O)CC23OC2(C)O[C@@]14[C@@]1(C)C(CC(=O)OC)C5(C)CC1(O)C(O)(C5OC(=O)C1(C)OC1C)C(OC(C)=O)[C@@]34O2 (stereo partly specified),Potency,[1],1 µM (active)
same,Potency,[2],inactive
same,Potency,[3],inactive
same,"activity change, negative = inhibition",[5],5.34% (inactive)
same,max response,[5]; [13],-2.48%
same,max response,[5]; [14],2.6%
NC(=NCCCC(N)C(=O)O)N[N+](=O)[O-] (stereo unspecified),Potency,[3],inactive
same,Potency,[4],inactive
same,"activity change, negative = inhibition",[5],0.218% (inactive)
same,max response,[5]; [13],-5.56%
same,max response,[5]; [14],-2.81%
